# Test results as given in PubChem BioAssay AID686978 (National Center for Advancing Translational Sciences (NCATS), 2013).
# Screen size: about 420,000 compounds; about 64,000 (15%) were called active. Another 27% or so got no clear call; they are omitted. Calls follow the shape of the dose curve; as a rule, active = well fitted inhibition curve with a large enough effect; inconclusive = small, poorly fitted or top-dose-only effect; inactive = flat fitted curve, though single readings scatter. Only a sample is shown.
# Assay: qHTS for Inhibitors of human tyrosyl-DNA phosphodiesterase 1 (TDP1): qHTS in cells in absence of CPT; also: nearly all actives have a fitted effect of over 55% in size
# Settings: DT40 Tdp1-/- hTDP1 cells, no CPT, ATP luminescence, 48 h; activity change, negative = growth inhibition: at 46.2 µM (top of the series)
# Method in brief: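 Readout: luminescence from CellTiter-Glo after 30 min in the dark at RT. Cells: DT40 Tdp1-/- with stable hTDP1, 400/well. Exposure: compounds alone, ≥48 hr, 37 °C.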
# % is scaled to controls: 0 for no effect and ±100 for the full control effect; potency is read from the fitted curve at half-maximal effect.
SMILES,"activity change, negative = growth inhibition",Potency
COC(=O)c1[nH]c2ccccc2c1NS(=O)(=O)c1ccc(OC)cc1OC,1.01% (inactive),–
Cn1c(C(=O)Nc2cccc(C(F)(F)F)c2)cc2c(=O)n3ccccc3nc21,–,9.2 µM (active)
Cc1ccc(NC(=O)CNCc2ccccn2)cc1S(=O)(=O)N(C)C,-3.4% (inactive),–
CCOC(=O)N1CCC(NC(=O)COc2cc(=O)n(C)c3ccccc23)CC1,-4.89% (inactive),–
O=C(O)CN1C(=O)CC(Cc2ccccc2)C1=O (centres undefined),-0.391% (inactive),–
Cc1cc(C)cc(C(=O)NCCN2CCOCC2)c1,-4.83% (inactive),–
CC(C)(C)n1nnnc1C(c1ccc2ncccc2c1)N1CCSCC1 (centres undefined),-4.42% (inactive),–
CC(C)(C)NC(=O)CSc1nc(-c2ccc(F)cc2)cc(C(F)(F)F)n1,–,18.4 µM (active)
O=C(O/N=C(/c1ccccc1)c1ccncc1)c1ccccc1[N+](=O)[O-],-19.9% (inactive),–
Cc1cc2c(cc1C)[n+](C)cn2CC(O)COCC1CC=CCC1 (centres undefined),–,1.84 µM (active)
Cc1ccc(CS(=O)(=O)CCC(=O)NC2CC2)cc1,-0.142% (inactive),–
NC(=O)c1oc2ccccc2c1NC(=O)Cc1ccccc1,-18.1% (inactive),–
Cc1ccc(S(=O)(=O)c2cc3c(=O)n4cccc(C)c4nc3n(CCc3ccccc3)c2=N)cc1C,-1.1% (inactive),–
Cc1ccc(CNC(=O)C2CCCN2S(=O)(=O)c2ccc3c(c2)C(C)(C)C(=O)N3C)cc1 (centres undefined),-20.1% (inactive),–
CC(NC(=O)c1cc2c(=O)n3ccccc3nc2n(C(C)C)c1=N)c1ccccc1 (centres undefined),–,18.4 µM (active)
Cc1ccc(S(=O)(=O)NC[C@H]2O[C@@H](n3cnc4c(N)ncnc43)[C@H](O)[C@@H]2O)s1,-16.2% (inactive),–
O=c1o[nH]c(-c2ccccc2)c1N=Nc1c(F)cccc1Cl,-4.15% (inactive),–
Cc1ccccc1NC(=O)N1CCCC1C(=O)NCc1ccccc1 (centres undefined),22.4% (inactive),–
CCOc1ccc(C(O)Cn2c(=N)n(CCN3CCCCC3)c3ccccc32)cc1 (centres undefined),–,23.1 µM (active)
Cc1ccc(NC(=O)CSc2nc(CSc3ccc(C)cc3)cc(=O)[nH]2)cc1,-1.55% (inactive),–
CNC(=O)c1sc(Nc2ccc(OCc3ccccc3)cc2)nc1C,–,13 µM (active)
O=C1CS(=O)CN1c1ccc(Oc2ccccc2)cc1 (centres undefined),-20.1% (inactive),–
N#C/C=C1\Sc2ccccc2C(=O)N1CC(=O)N1CCN(S(=O)(=O)c2ccccc2)CC1,-6.42% (inactive),–

SMILES,"activity change, negative = growth inhibition",Potency
Cc1ccc(Nc2nc(N)nc(CN3CCN(Cc4ccccc4)CC3)n2)cc1Cl,–,16.4 µM (active)
Cc1nc2cnc(Nc3ccccc3)nc2n(C[C@H]2CCCO2)c1=O,-7.1% (inactive),–
COc1ccc(C(=O)NNC(=S)NC(=O)c2ccccc2[N+](=O)[O-])cc1,–,23.1 µM (active)
Cc1ccc(S(=O)(=O)N(C)C)cc1NC(=O)c1ccc(-n2cncn2)c([N+](=O)[O-])c1,2.95% (inactive),–
Cc1cc(C)nc(NS(=O)(=O)c2ccc(NC(=O)c3cc(=O)c4ccc(C)c(C)c4o3)cc2)n1,-12.7% (inactive),–
COc1cc(CNCCSc2nnnn2C)ccc1OCc1ccc(Cl)cc1Cl,–,23.1 µM (active)
CC1=NN(C(=O)CCCc2ccccc2)C(O)(C(F)(F)F)C1 (centres undefined),0.642% (inactive),–
NNc1nnc(NN)c2ccccc12,-1.45% (inactive),–
Oc1ccccc1-c1nc(/C=C/c2ccc(F)cc2)no1,-29.4% (inactive),–
COc1cc(/C=C/C(=O)O)cc(S(=O)(=O)Nc2ccccc2C(=O)NCCc2ccccc2)c1OC,0.839% (inactive),–
CNC(=S)NNC(=O)c1cccn(Cc2ccccc2)c1=O,18.9% (inactive),–
CCN(C(=O)COC(=O)/C=C/c1nc2ccccc2s1)C1CCS(=O)(=O)C1 (centres undefined),-9.04% (inactive),–
CSc1ncnc2sc(C)c(C)c12,-11.7% (inactive),–
Cc1ccc(NC(=S)N(Cc2ccco2)C(C)c2cccs2)cc1 (centres undefined),12.8% (inactive),–
Cn1nccc1/C=N\NC(=O)c1ccc(Cl)cc1,5.3% (inactive),–
CCCCNC(=O)C(=O)c1ccccc1NC(C)=O,-1.06% (inactive),–
COc1ccc(CCN2CNc3c(c(=O)n(C)c(=O)n3C)C2)cc1OC,-22.6% (inactive),–
O=C(CNC(=O)N1CC(=O)Nc2ccccc21)Nc1ccc(Br)cc1F,-0.716% (inactive),–
O=S(=O)(c1ccc(-c2ccccc2)cc1)N1CCCC1,6.42% (inactive),–
Cc1ccc(NC(=O)c2oc3ccccc3c2C)c([N+](=O)[O-])c1,–,inactive
CCOC(=O)N1CCN(C(=S)Nc2ccc(C)cc2C)CC1,-0.122% (inactive),–
COCCN1C2=C(COC(C)(C)C2)C(=S)NC1c1ccccc1 (centres undefined),1.35% (inactive),–
CCOC(=O)CSc1nc2c(c(=O)n(C)c(=O)n2C)n1Cc1ccccc1F,-23.5% (inactive),–

SMILES,"activity change, negative = growth inhibition",Potency
CC(=O)Nc1ccc(Nc2ncnc3c2nnn3Cc2ccccc2Cl)cc1,-17.5% (inactive),–
Cc1cc(C)c2nc(-c3ccco3)cc(C(=O)O)c2c1,-19.2% (inactive),–
Cc1cccc(NC(=O)Nc2ccc(OCc3ccccc3)cc2)n1,3.3% (inactive),–
CCCCOc1ccc(C(=O)Nc2cccc(-c3nc4ccccc4o3)c2C)cc1,-15% (inactive),–
COc1ccc(-c2nc(N)sc2C2(O)C(=O)Nc3c(Br)cc(F)cc32)cc1OC (centres undefined),-1.91% (inactive),–
CCCOC(=O)c1c(NC(=O)c2cc3nc(-c4ccc(OC)cc4)cc(C(F)(F)F)n3n2)sc2c1CCCC2,-3.89% (inactive),–
O=C(C1CCN(S(=O)(=O)c2cnc[nH]2)CC1)N1CCN(Cc2ccc3c(c2)OCO3)CC1,–,20.6 µM (active)
N=c1c2c(-c3ccccc3)c(-c3ccccc3)oc2ncn1Cc1ccco1,–,20.6 µM (active)
CCCc1c(C)nc2c(Br)cccc2c1Cl,-2.83% (inactive),–
Cc1c(CNCCc2ccccc2)c(C(=O)O)c(C)n1-c1ccccc1,-6.22% (inactive),–
Cc1ccc(S(=O)(=O)/N=C(/Nc2ccccn2)c2ccc(Cl)cc2)cc1,-13.4% (inactive),–
c1ccc(C2=Nc3cccc4cccc(c34)N2)cc1,–,11.6 µM (active)
COc1ccc(CNC(=O)C2CCN(C(=O)c3ccco3)CC2)cc1,-7.38% (inactive),–
NC(=O)c1ccc(NC(=O)COC(=O)c2c3c(nc4ccccc24)/C(=C\c2ccc4c(c2)OCO4)CCC3)cc1,–,8.2 µM (active)
CC1(C(=O)NS(=O)(=O)c2cccs2)CCN1C(=O)Cc1ccc(-c2ccccc2)cc1 (centres undefined),-3.62% (inactive),–
CCc1ccccc1N(CC(=O)NCCSCc1ccco1)S(C)(=O)=O,-5.54% (inactive),–
CO[C@H]1[C@@H](O)[C@H](N)[C@@H](O[C@H]2O[C@H]([C@H](C)N)CC[C@H]2N)[C@H](O)[C@@H]1N(C)C(=O)CN,-9.26% (inactive),–
Cc1ccc(OCc2cc(C(=O)N(C)CCn3ccnc3C)no2)cc1C,–,inactive
CC(C)Oc1ccc(CNC(=O)C2CCN(c3nc4ccccc4n(C)c3=O)CC2)cc1,-15.9% (inactive),–
Cc1cccc(OCCC(=O)OCc2csc(CC(=O)Nc3ccccc3C)n2)c1,0.189% (inactive),–
Cc1ccc(CSCC(=O)N(C)CC(=O)Nc2cccc(F)c2)cc1,-27% (inactive),–
CCOc1ccc2oc(C(=O)N(CC)CC(=O)Nc3ccc(NC(C)=O)cc3)c(C)c2c1,-8.73% (inactive),–
CC(C)C(C)(C#N)NC(=O)CSc1nncn1-c1ccccc1 (centres undefined),-26.6% (inactive),–
